# Data: PubChem BioAssay AID1006 (Sanford-Burnham Center for Chemical Genomics, 2008)
# Among all 200,000 compounds or so, about 3,000 (1.5%) were called active.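 The calls were made as follows: active = inhibition above about 50% when tested at 10 µM (limit read from the data); inactive = the rest.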 The full list was thinned out, with actives kept by preference.
# Target: Luciferin 4-monooxygenase (Photinus pyralis) (UniProt P08659)
# Assay: firefly luciferase enzyme inhibitors, primary screen, artefact control for luciferase-based inhibitor screens, biochemical, luminescence, ATPLite (AID 1006)
# Settings: 10 min, at 10 µM, active compounds read high
# Sequence of Luciferin 4-monooxygenase (Photinus pyralis) (P08659 whole entry, looked up): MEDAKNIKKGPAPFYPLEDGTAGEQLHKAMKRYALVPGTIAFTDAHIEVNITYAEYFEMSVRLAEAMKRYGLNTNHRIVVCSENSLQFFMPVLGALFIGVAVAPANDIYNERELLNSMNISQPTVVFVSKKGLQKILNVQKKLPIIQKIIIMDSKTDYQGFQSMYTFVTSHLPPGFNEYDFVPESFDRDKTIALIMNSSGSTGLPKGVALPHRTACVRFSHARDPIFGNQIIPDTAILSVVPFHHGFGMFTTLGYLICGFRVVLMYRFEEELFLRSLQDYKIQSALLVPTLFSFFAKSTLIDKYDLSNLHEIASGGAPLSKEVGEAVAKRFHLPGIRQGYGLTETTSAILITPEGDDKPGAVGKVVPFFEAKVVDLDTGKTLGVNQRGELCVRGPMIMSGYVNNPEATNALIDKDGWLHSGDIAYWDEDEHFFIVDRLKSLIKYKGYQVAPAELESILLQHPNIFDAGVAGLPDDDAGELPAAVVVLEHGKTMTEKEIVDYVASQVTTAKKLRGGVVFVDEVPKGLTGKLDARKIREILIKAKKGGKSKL
row,SMILES,inhibition
1,COc1cc(OC)cc(-c2nc(=S)n3ccsc3n2)c1,-2.1% (inactive)
2,CN(C(=O)c1ccccn1)c1nnc(-c2ccccn2)s1,55.5% (active)
3,Cc1ccc(C2=C/C(=C\c3cccnc3)C(=O)O2)cc1,52.2% (active)
4,CCC(=O)Oc1cccc(C(=O)Nc2ccc(-c3nnc(-c4ccco4)o3)cc2)c1,-4.9% (inactive)
5,CC(C)NC(=S)NN=C1CCCCCCCCCCC1,-6.7% (inactive)
6,Cc1cc(C)n2nc(C(=O)N(C)C(c3ccccc3)c3ccccc3)nc2n1,-7% (inactive)
7,CSCC[C@H](NC(=O)OC(C)(C)C)C(=O)N/N=C/c1cc2ccc(C)cc2nc1Cl,-6.9% (inactive)
8,COc1ccc(NC(=O)c2ccc(OC)cc2)cc1,63.1% (active)
9,N/C(=N\OC(=O)c1ccc2c(c1)OCO2)c1ccc(Br)cc1,60.6% (active)
10,C1=C(CCNc2ncnc3c2cnn3-c2ccccc2)CCCC1,10.5% (inactive)
11,O=[N+]([O-])c1cc(Br)c(O)c(/C=N/Nc2nc3ccccc3s2)c1,1.1% (inactive)
12,O=C1/C(=C/c2cccs2)CCc2ccccc21,76% (active)
13,S=c1[nH]nc(/C=C/c2ccccc2)o1,7.5% (inactive)
14,O=C(NC1CCCC1)c1ccc(Br)s1,3.5% (inactive)
15,COc1cccc(C(=O)Nc2cc3c(cc2Br)OCCCO3)c1,64.3% (active)
16,O=C(CC1Nc2ccccc2NC1=O)Nc1ccccc1NC(=O)CC1Nc2ccccc2NC1=O (stereo unspecified),7.9% (inactive)
17,N/C(=N\OC(=O)/C=C/c1ccccc1)c1ccc(Br)cc1,-0.5% (inactive)
18,COc1ccc(C(=O)Nc2nncs2)c(OC)c1,40% (inactive)
19,COc1ccc(C/C(N)=N/OC(=O)c2ccco2)cc1OC,-2.2% (inactive)
20,CN(c1ccc2nc3ccccc3c(=O)n2n1)C1CCCCC1,96.2% (active)
21,COc1ccc(/C=C2\CCc3ccccc3C2=O)c(OC)c1OC,1.1% (inactive)

row,SMILES,inhibition
1,O=C(CCC(=O)N1CCCC1)Nc1ccc([N+](=O)[O-])cc1,-1.6% (inactive)
2,COc1ccc(/C(N)=N/OC(=O)Cc2ccccc2)cc1,10.9% (inactive)
3,O=C(OCc1ccc([N+](=O)[O-])cc1)c1ccccn1,-6% (inactive)
4,NC(=NC(=O)c1ccccc1)N1CCOCC1,0.1% (inactive)
5,Cc1ccc(NC(=O)C(=O)NCc2ccc(/C=N/NC(=O)c3c(C)nc4cc(C)ccn34)o2)cc1,70.8% (active)
6,Cc1ccc(S(=O)(=O)Nc2nc(N)n(-c3ccccc3)n2)cc1,-5.1% (inactive)
7,O=C(CCCN1C(=O)/C(=C/c2ccco2)SC1=S)Nc1ccccc1,-3.2% (inactive)
8,CCN(C(=O)COC(=O)c1cc(S(=O)(=O)N2CCc3ccccc32)ccc1OC)C1CCS(=O)(=O)C1 (stereo unspecified),-6.8% (inactive)
9,O=C(N/N=C/c1c(Cl)[nH]c2ccccc12)c1sc2ccccc2c1Cl,5% (inactive)
10,Cn1c(=NC(=O)CSCC(=O)N2CCCCC2)sc2ccccc21,-5% (inactive)
11,Cc1cc2nc(C(F)(F)F)cc(-c3cccs3)n2n1,-2.2% (inactive)
12,COc1ccc(C2=NN(c3ccccc3)C(c3cccs3)C2)cc1 (stereo unspecified),5.5% (inactive)
13,COc1ccc2nc(Nc3nc4cc5c(cc4s3)OCCO5)sc2c1,11.3% (inactive)
14,N/C(=N\OC(=O)CCC1CCCCC1)c1ccccn1,71.2% (active)
15,CCCC(=O)Nc1cccc(-c2cn3ccsc3n2)c1,40% (inactive)
16,COc1ccc(C=Nc2cccc3ncccc23)cc1,-0.8% (inactive)
17,COc1ccc(-c2nc3cc([N+](=O)[O-])ccc3o2)cc1OC,2.5% (inactive)
18,CCS(=O)(=O)C1=NSC2=NC(=O)/C(=C\c3cc(C)n(-c4cccc(OC)c4)c3C)C(=N)N21,12.2% (inactive)
19,COCCn1c(Cc2cccn2C)nnc1SCC(=O)Nc1nccs1,-5.3% (inactive)
20,Cc1cc2ccccn2c1C(=O)c1cccc(S(=O)(=O)N2CCOCC2)c1,4.2% (inactive)
21,COc1ccc(N=Cc2c(O)[nH]c3ccccc23)cc1OC,6% (inactive)

row,SMILES,inhibition
1,Cc1ccc(-c2cc(C(=O)N/N=C/C=C/c3ccco3)c3ccccc3n2)cc1C,73.1% (active)
2,Cc1ccnc2nc(C(=O)OCC(=O)N(CC(C)C)CC(C)C)nn12,-5.4% (inactive)
3,N/C(=N\OC(=O)CCc1ccccc1)c1ccc(Cl)cc1,0.8% (inactive)
4,O=C(Nc1ccc2nccnc2c1)c1ccco1,13% (inactive)
5,O=C(O)/C=C/c1cn(-c2ccccc2)nc1-c1cccs1,18% (inactive)
6,CC(=O)Nc1ccc(S(=O)(=O)NC2(C(F)(F)F)C(=O)NC(C)=C2C#N)cc1 (stereo unspecified),-5.9% (inactive)
7,c1ccc(-n2ncc3c(N4CCCC4)ncnc32)cc1,73.9% (active)
8,CCn1c(=S)[nH]c2sc3c(c2c1=O)CCCCC3,-1.8% (inactive)
9,COc1cc(/C=C/C(=O)OCC(=O)N2CCOCC2)ccc1OCC#N,-6% (inactive)
10,COc1ccccc1C(=O)NNC(=O)c1ccc(NC(=O)c2ccccc2)cc1,-1.7% (inactive)
11,CSCCC(Nc1nc2ccccc2s1)C(=O)O (stereo unspecified),-2% (inactive)
12,Cc1ccc(OC(=O)c2cc3ccccc3o2)cc1,73.3% (active)
13,COc1ccc(OC)c(/C=C/C(=O)OCC(=O)Nc2ccc3c(c2)OCCO3)c1,0.6% (inactive)
14,NC(=O)Nc1ccccc1C(=O)NCCc1ccccc1,2% (inactive)
15,COc1ccc(N(CC(=O)NC2CCCC2)C(=O)CS(=O)CC(=O)Nc2ccc3c(c2)OCO3)cc1 (stereo unspecified),-6.6% (inactive)
16,CCCN(CCC)CCCNC(=O)CNC(=O)c1nn(-c2ccc(OC)cc2)c(=O)c2ccccc12,-0.3% (inactive)
17,O=C(Nc1ccn(Cc2ccccc2)n1)c1n[nH]c([N+](=O)[O-])c1Cl,83% (active)
18,O=C(N/N=C/c1ccc(OCC2COCCO2)cc1)c1ccc(Br)cc1 (stereo unspecified),2.2% (inactive)
19,O=C(N/N=C/C=C/c1ccco1)c1cccs1,12.4% (inactive)
